Binding signal data for 28 sequences are collected here from publication PMC11006913.

Where a chain is given by its changes, count along the chain named.

Some targets named below: ALX3 (Homo sapiens, UniProt O95076 139-225); MSX2 (Homo sapiens, UniProt P35548 130-214, F161Y); HOXC10 (Homo sapiens, UniProt Q9NYD6 254-340, K271E).
Common to all, as to test: PBM; 200 nM protein, PBS
Details in all cases: dsDNA, one strand shown

Test [1] deals with HOXA7 (Homo sapiens, UniProt P31268 116-202).
Test [2] concerns the target ALX1 (Homo sapiens, UniProt Q15699 118-204, L144V).
The target in test [3] is ALX1 (Homo sapiens, UniProt Q15699 118-204, L144R).
ALX1 (Homo sapiens, UniProt Q15699 118-204, L144R), sequence (Q15699 118-204 L144R): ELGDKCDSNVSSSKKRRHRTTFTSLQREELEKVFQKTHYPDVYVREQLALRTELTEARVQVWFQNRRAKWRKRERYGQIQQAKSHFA
Test [4] has as its target HOXA7 (Homo sapiens, UniProt P31268 116-202, W177C).
Test [5] deals with NKX3-2 (Homo sapiens, UniProt P78367 192-278, P234S).
NKX3-2 (Homo sapiens, UniProt P78367 192-278, P234S), sequence (P78367 192-278 P234S): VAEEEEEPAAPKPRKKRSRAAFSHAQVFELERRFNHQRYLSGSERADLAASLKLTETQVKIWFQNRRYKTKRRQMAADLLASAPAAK
Test [6] addresses ALX1 (Homo sapiens, UniProt Q15699 118-204).
Test [7] deals with NKX3-2 (Homo sapiens, UniProt P78367 192-278).
NKX3-2 (Homo sapiens, UniProt P78367 192-278), sequence (P78367 192-278): as the sequence (P78367 192-278 P234S) above, with S43P counted along it
Test [8] deals with HOXA2 (Homo sapiens, UniProt O43364 129-215, R185T).
HOXA2 (Homo sapiens, UniProt O43364 129-215, R185T), sequence (O43364 129-215 R185T): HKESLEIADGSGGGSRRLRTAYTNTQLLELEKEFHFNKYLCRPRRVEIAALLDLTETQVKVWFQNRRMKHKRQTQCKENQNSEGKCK
Test [9] has as its target HOXA2 (Homo sapiens, UniProt O43364 129-215, R185K).
In test [10] the target is HOXA2 (Homo sapiens, UniProt O43364 129-215, Y150S).
HOXA2 (Homo sapiens, UniProt O43364 129-215, Y150S), sequence (O43364 129-215 Y150S): as the sequence (O43364 129-215 R185T) above, with Y22S, T57R counted along it
In test [11] the target is HOXA2 (Homo sapiens, UniProt O43364 129-215).
HOXA2 (Homo sapiens, UniProt O43364 129-215), sequence (O43364 129-215): as the sequence (O43364 129-215 R185T) above, with T57R counted along it
For test [12], the target named is HOXB6 (Homo sapiens, UniProt P17509 132-218, K202E).
HOXB6 (Homo sapiens, UniProt P17509 132-218, K202E), sequence (P17509 132-218 K202E): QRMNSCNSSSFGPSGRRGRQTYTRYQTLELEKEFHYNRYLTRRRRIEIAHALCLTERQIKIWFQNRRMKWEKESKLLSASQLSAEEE
The target in test [13] is VAX1 (Homo sapiens, UniProt Q5SQQ9 86-172).
VAX1 (Homo sapiens, UniProt Q5SQQ9 86-172), sequence (Q5SQQ9 86-172): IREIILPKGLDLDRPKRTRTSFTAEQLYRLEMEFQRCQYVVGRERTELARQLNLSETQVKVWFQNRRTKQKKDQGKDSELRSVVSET
The target of test [14] is VAX1 (Homo sapiens, UniProt Q5SQQ9 86-172, T142I).
VAX1 (Homo sapiens, UniProt Q5SQQ9 86-172, T142I), sequence (Q5SQQ9 86-172 T142I): as the sequence (Q5SQQ9 86-172) above, with T57I counted along it
The target of test [15] is VAX1 (Homo sapiens, UniProt Q5SQQ9 86-172, K157R).
VAX1 (Homo sapiens, UniProt Q5SQQ9 86-172, K157R), sequence (Q5SQQ9 86-172 K157R): as the sequence (Q5SQQ9 86-172) above, with K72R counted along it
Test [16] addresses HOXB6 (Homo sapiens, UniProt P17509 132-218).
In test [17] the target is T1, PAX4 (Homo sapiens, UniProt O43316 9-242, R200K).
T1 sequence: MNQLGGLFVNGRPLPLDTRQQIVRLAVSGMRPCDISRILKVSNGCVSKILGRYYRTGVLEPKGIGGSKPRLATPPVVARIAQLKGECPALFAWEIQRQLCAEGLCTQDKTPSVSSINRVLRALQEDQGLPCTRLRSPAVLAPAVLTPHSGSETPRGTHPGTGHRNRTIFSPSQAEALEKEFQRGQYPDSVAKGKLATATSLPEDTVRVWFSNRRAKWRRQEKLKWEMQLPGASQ

Test [18] has as its target T2, PAX4 (Homo sapiens, UniProt O43316 9-242).
T2 sequence: T1 sequence with K192R

Test [19] has as its target T3, PAX4 (Homo sapiens, UniProt O43316 9-242, R200Q).
T3 sequence: T1 sequence with K192Q

For test [20], the target named is T4, PAX4 (Homo sapiens, UniProt O43316 9-242, F177V).
T4 sequence: T1 sequence with F169V, K192R

Test [21] has as its target T5, PAX4 (Homo sapiens, UniProt O43316 9-242, F177Y).
T5 sequence: T1 sequence with F169Y, K192R

Test [22] deals with T6, PAX4 (Homo sapiens, UniProt O43316 9-242, R227W).
T6 sequence: T1 sequence with K192R, R219W

Test [23] has as its target HOXD13 (Homo sapiens, UniProt P35453 263-343, T313R).
Test [24] concerns the target HOXD13 (Homo sapiens, UniProt P35453 263-343).
The target of test [25] is HOXD13 (Homo sapiens, UniProt P35453 263-343, T313A).
HOXD13 (Homo sapiens, UniProt P35453 263-343, T313A), sequence (P35453 263-343 T313A): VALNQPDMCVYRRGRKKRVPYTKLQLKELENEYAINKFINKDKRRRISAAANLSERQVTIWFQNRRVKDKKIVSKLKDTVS
For test [26], the target named is PROP1 (Homo sapiens, UniProt O75360 56-141).
PROP1 (Homo sapiens, UniProt O75360 56-141), sequence (O75360 56-141): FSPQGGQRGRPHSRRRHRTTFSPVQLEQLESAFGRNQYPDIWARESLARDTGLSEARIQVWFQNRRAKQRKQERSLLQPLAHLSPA
In test [27] the target is PROP1 (Homo sapiens, UniProt O75360 56-141, R99H).
PROP1 (Homo sapiens, UniProt O75360 56-141, R99H), sequence (O75360 56-141 R99H): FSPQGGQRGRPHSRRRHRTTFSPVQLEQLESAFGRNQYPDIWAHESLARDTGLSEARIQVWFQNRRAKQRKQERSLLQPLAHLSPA
The target in test [28] is PROP1 (Homo sapiens, UniProt O75360 56-141, F88S).
PROP1 (Homo sapiens, UniProt O75360 56-141, F88S), sequence (O75360 56-141 F88S): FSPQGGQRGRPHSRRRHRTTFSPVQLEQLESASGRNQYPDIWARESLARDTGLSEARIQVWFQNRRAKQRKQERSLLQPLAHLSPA

HOXA7 (Homo sapiens, UniProt P31268 116-202, W177C), sequence (P31268 116-202 W177C): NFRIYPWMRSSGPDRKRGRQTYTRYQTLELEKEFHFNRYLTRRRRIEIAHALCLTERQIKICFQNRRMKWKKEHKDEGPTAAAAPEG
HOXA7 (Homo sapiens, UniProt P31268 116-202), sequence (P31268 116-202): as the sequence (P31268 116-202 W177C) above, with C62W counted along it
ALX1 (Homo sapiens, UniProt Q15699 118-204, L144V), sequence (Q15699 118-204 L144V): as the sequence (Q15699 118-204 L144R) above, with R27V counted along it
ALX1 (Homo sapiens, UniProt Q15699 118-204), sequence (Q15699 118-204): as the sequence (Q15699 118-204 L144R) above, with R27L counted along it
HOXB6 (Homo sapiens, UniProt P17509 132-218), sequence (P17509 132-218): as the sequence (P17509 132-218 K202E) above, with E71K counted along it
ALX3, sequence (O95076 139-225): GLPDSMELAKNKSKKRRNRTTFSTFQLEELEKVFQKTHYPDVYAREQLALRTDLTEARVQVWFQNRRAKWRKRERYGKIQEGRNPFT
HOXA2 (Homo sapiens, UniProt O43364 129-215, R185K), sequence (O43364 129-215 R185K): as the sequence (O43364 129-215 R185T) above, with T57K counted along it
HOXC10, sequence (Q9NYD6 254-340 K271E): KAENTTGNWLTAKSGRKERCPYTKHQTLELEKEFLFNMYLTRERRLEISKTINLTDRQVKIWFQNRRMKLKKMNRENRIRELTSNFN
MSX2, sequence (P35548 130-214 F161Y): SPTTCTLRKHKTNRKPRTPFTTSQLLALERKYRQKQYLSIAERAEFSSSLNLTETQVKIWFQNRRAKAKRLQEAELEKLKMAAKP
HOXD13 (Homo sapiens, UniProt P35453 263-343, T313R), sequence (P35453 263-343 T313R): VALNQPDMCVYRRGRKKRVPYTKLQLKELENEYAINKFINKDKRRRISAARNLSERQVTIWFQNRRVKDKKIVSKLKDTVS
HOXD13 (Homo sapiens, UniProt P35453 263-343), sequence (P35453 263-343): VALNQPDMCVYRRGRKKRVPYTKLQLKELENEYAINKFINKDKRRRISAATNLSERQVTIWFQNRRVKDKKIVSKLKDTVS

As for CGGCGTTC, the binding signal is 8.31 upbm affinity estimate (log intensity, higher = more binding, comparable within an allelic series) with HOXA7 [1]; 6.29 upbm affinity estimate (log intensity, higher = more binding, comparable within an allelic series) with ALX1 [2]; 6.24 upbm affinity estimate (log intensity, higher = more binding, comparable within an allelic series) with ALX1 [3]; 8.26 upbm affinity estimate (log intensity, higher = more binding, comparable within an allelic series) with HOXA7 [4]; 10.4 upbm affinity estimate (log intensity, higher = more binding, comparable within an allelic series) with NKX3-2 [5]; 6.31 upbm affinity estimate (log intensity, higher = more binding, comparable within an allelic series) with ALX1 [6]. In the test with NKX3-2 [7], the binding signal is 10.4 upbm affinity estimate (log intensity, higher = more binding, comparable within an allelic series).

Regarding AACTTTAT, the binding signal was 9.71 upbm affinity estimate (log intensity, higher = more binding, comparable within an allelic series) in the test with HOXA7 [1]; 9.63 upbm affinity estimate (log intensity, higher = more binding, comparable within an allelic series) with ALX3; 8.8 upbm affinity estimate (log intensity, higher = more binding, comparable within an allelic series) in the test with HOXA7 [4].

Turning to GTCAGGCA, the binding signal was 8.57 upbm affinity estimate (log intensity, higher = more binding, comparable within an allelic series) in the test with HOXA7 [1] and 8.43 upbm affinity estimate (log intensity, higher = more binding, comparable within an allelic series) with HOXA7 [4].

On to GACGCTGC, for which the binding signal was 8.24 upbm affinity estimate (log intensity, higher = more binding, comparable within an allelic series) in the test with HOXA7 [1]; 6.99 upbm affinity estimate (log intensity, higher = more binding, comparable within an allelic series) with HOXA2 [8]; 10.4 upbm affinity estimate (log intensity, higher = more binding, comparable within an allelic series) with HOXA2 [9]; 10.4 upbm affinity estimate (log intensity, higher = more binding, comparable within an allelic series) with HOXA2 [10]; 8.35 upbm affinity estimate (log intensity, higher = more binding, comparable within an allelic series) with HOXA7 [4]; 7.11 upbm affinity estimate (log intensity, higher = more binding, comparable within an allelic series) in the test with HOXA2 [11].

For AATTACCC, the binding signal was 11.4 upbm affinity estimate (log intensity, higher = more binding, comparable within an allelic series) with HOXA7 [1]; 9.85 upbm affinity estimate (log intensity, higher = more binding, comparable within an allelic series) in the test with HOXB6 [12]; 12.7 upbm affinity estimate (log intensity, higher = more binding, comparable within an allelic series) in the test with VAX1 [13]; 13 upbm affinity estimate (log intensity, higher = more binding, comparable within an allelic series) in the test with MSX2; 12.5 upbm affinity estimate (log intensity, higher = more binding, comparable within an allelic series) with VAX1 [14]; 8.89 upbm affinity estimate (log intensity, higher = more binding, comparable within an allelic series) with HOXA7 [4]. Besides, the binding signal is 12.6 upbm affinity estimate (log intensity, higher = more binding, comparable within an allelic series) with VAX1 [15] and 11.7 upbm affinity estimate (log intensity, higher = more binding, comparable within an allelic series) with HOXB6 [16].

As for CGTTGCTC, the binding signal in the test with HOXA7 [1] was 8.49 upbm affinity estimate (log intensity, higher = more binding, comparable within an allelic series); with PAX4 [17] it was 9.58 upbm affinity estimate (log intensity, higher = more binding, comparable within an allelic series); in the test with PAX4 [18], 9.38 upbm affinity estimate (log intensity, higher = more binding, comparable within an allelic series); with PAX4 [19], 9.57 upbm affinity estimate (log intensity, higher = more binding, comparable within an allelic series); with PAX4 [20] it was 9.52 upbm affinity estimate (log intensity, higher = more binding, comparable within an allelic series); in the test with PAX4 [21], 9.55 upbm affinity estimate (log intensity, higher = more binding, comparable within an allelic series). The binding signal is 9.55 upbm affinity estimate (log intensity, higher = more binding, comparable within an allelic series) with PAX4 [22] and 8.47 upbm affinity estimate (log intensity, higher = more binding, comparable within an allelic series) with HOXA7 [4].

With ATATAAAA, the binding signal with HOXA7 [1] is 9.79 upbm affinity estimate (log intensity, higher = more binding, comparable within an allelic series); with HOXD13 [23], 10.9 upbm affinity estimate (log intensity, higher = more binding, comparable within an allelic series); with HOXD13 [24] it was 11.8 upbm affinity estimate (log intensity, higher = more binding, comparable within an allelic series); with HOXC10, 11.3 upbm affinity estimate (log intensity, higher = more binding, comparable within an allelic series); with HOXD13 [25], 11.7 upbm affinity estimate (log intensity, higher = more binding, comparable within an allelic series); with HOXA7 [4], 8.84 upbm affinity estimate (log intensity, higher = more binding, comparable within an allelic series).

For the sequence GTATTTAA, the binding signal is 10.1 upbm affinity estimate (log intensity, higher = more binding, comparable within an allelic series) in the test with HOXA7 [1]; 9.2 upbm affinity estimate (log intensity, higher = more binding, comparable within an allelic series) in the test with PROP1 [26]; 8.79 upbm affinity estimate (log intensity, higher = more binding, comparable within an allelic series) in the test with PROP1 [27]; 7.52 upbm affinity estimate (log intensity, higher = more binding, comparable within an allelic series) in the test with PROP1 [28]; 8.94 upbm affinity estimate (log intensity, higher = more binding, comparable within an allelic series) in the test with HOXA7 [4].

Take CTCTGAGC: the binding signal was 8.36 upbm affinity estimate (log intensity, higher = more binding, comparable within an allelic series) in the test with HOXA7 [1] and 8.46 upbm affinity estimate (log intensity, higher = more binding, comparable within an allelic series) with HOXA7 [4].

As to CCATTATA, the binding signal with HOXA7 [1] was 11.2 upbm affinity estimate (log intensity, higher = more binding, comparable within an allelic series); in the test with HOXA7 [4], 8.97 upbm affinity estimate (log intensity, higher = more binding, comparable within an allelic series).

On to GCTATAAC, for which the binding signal with HOXA7 [1] was 9.4 upbm affinity estimate (log intensity, higher = more binding, comparable within an allelic series); with ALX1 [2] it was 8.22 upbm affinity estimate (log intensity, higher = more binding, comparable within an allelic series); with ALX1 [3], 8.11 upbm affinity estimate (log intensity, higher = more binding, comparable within an allelic series); in the test with HOXA7 [4], 8.68 upbm affinity estimate (log intensity, higher = more binding, comparable within an allelic series); with ALX1 [6], 8.21 upbm affinity estimate (log intensity, higher = more binding, comparable within an allelic series).

As to CGTTTATC, the binding signal was 9.65 upbm affinity estimate (log intensity, higher = more binding, comparable within an allelic series) with HOXA7 [1]; 8.39 upbm affinity estimate (log intensity, higher = more binding, comparable within an allelic series) with PROP1 [26]; 7.9 upbm affinity estimate (log intensity, higher = more binding, comparable within an allelic series) in the test with PROP1 [27]; 7.41 upbm affinity estimate (log intensity, higher = more binding, comparable within an allelic series) with PROP1 [28]; 8.89 upbm affinity estimate (log intensity, higher = more binding, comparable within an allelic series) with HOXA7 [4].

Regarding AGACGGCG, the binding signal with HOXA7 [1] was 8.6 upbm affinity estimate (log intensity, higher = more binding, comparable within an allelic series); with HOXA7 [4] it was 8.4 upbm affinity estimate (log intensity, higher = more binding, comparable within an allelic series).

In the case of TACGTTAA, the binding signal is 9.58 upbm affinity estimate (log intensity, higher = more binding, comparable within an allelic series) with HOXA7 [1] and 8.79 upbm affinity estimate (log intensity, higher = more binding, comparable within an allelic series) with HOXA7 [4].

As to CGCGTTTC, the binding signal is 8.49 upbm affinity estimate (log intensity, higher = more binding, comparable within an allelic series) with HOXA7 [1] and 8.39 upbm affinity estimate (log intensity, higher = more binding, comparable within an allelic series) with HOXA7 [4].

As for AGAATTAC, the binding signal was 9.68 upbm affinity estimate (log intensity, higher = more binding, comparable within an allelic series) with HOXA7 [1] and 8.8 upbm affinity estimate (log intensity, higher = more binding, comparable within an allelic series) with HOXA7 [4].

With CGTGCAAG, the binding signal was 8.47 upbm affinity estimate (log intensity, higher = more binding, comparable within an allelic series) with HOXA7 [1] and 8.43 upbm affinity estimate (log intensity, higher = more binding, comparable within an allelic series) in the test with HOXA7 [4].

Consider AGGCAAGG, for which the binding signal with HOXA7 [1] was 8.35 upbm affinity estimate (log intensity, higher = more binding, comparable within an allelic series); in the test with HOXA7 [4], 8.48 upbm affinity estimate (log intensity, higher = more binding, comparable within an allelic series).

For ATAAGTAT, the binding signal with HOXA7 [1] is 9.57 upbm affinity estimate (log intensity, higher = more binding, comparable within an allelic series); with HOXA7 [4], 8.76 upbm affinity estimate (log intensity, higher = more binding, comparable within an allelic series).

In the case of CACATAAC, the binding signal with HOXA7 [1] was 9.46 upbm affinity estimate (log intensity, higher = more binding, comparable within an allelic series); with HOXA7 [4], 8.81 upbm affinity estimate (log intensity, higher = more binding, comparable within an allelic series).

Regarding AGTAGTTA, the binding signal was 10 upbm affinity estimate (log intensity, higher = more binding, comparable within an allelic series) with HOXA7 [1] and 8.75 upbm affinity estimate (log intensity, higher = more binding, comparable within an allelic series) with HOXA7 [4].

For CCTTCCGC, the binding signal is 8.39 upbm affinity estimate (log intensity, higher = more binding, comparable within an allelic series) in the test with HOXA7 [1] and 8.37 upbm affinity estimate (log intensity, higher = more binding, comparable within an allelic series) with HOXA7 [4].

Turning to ACCCCCCT, the binding signal with HOXA7 [1] was 8.3 upbm affinity estimate (log intensity, higher = more binding, comparable within an allelic series); in the test with HOXA7 [4] it was 8.32 upbm affinity estimate (log intensity, higher = more binding, comparable within an allelic series).

On to AAGCGGCG, for which the binding signal in the test with HOXA7 [1] is 8.49 upbm affinity estimate (log intensity, higher = more binding, comparable within an allelic series); in the test with HOXA7 [4], 8.33 upbm affinity estimate (log intensity, higher = more binding, comparable within an allelic series).

As to AGCCGCTG, the binding signal is 8.52 upbm affinity estimate (log intensity, higher = more binding, comparable within an allelic series) with HOXA7 [1] and 8.43 upbm affinity estimate (log intensity, higher = more binding, comparable within an allelic series) with HOXA7 [4].

With GCAGGTCC, the binding signal in the test with HOXA7 [1] was 8.46 upbm affinity estimate (log intensity, higher = more binding, comparable within an allelic series); in the test with HOXA7 [4], 8.46 upbm affinity estimate (log intensity, higher = more binding, comparable within an allelic series).

As for ACCTCGCT, the binding signal in the test with HOXA7 [1] is 8.51 upbm affinity estimate (log intensity, higher = more binding, comparable within an allelic series); in the test with HOXA7 [4] it was 8.51 upbm affinity estimate (log intensity, higher = more binding, comparable within an allelic series).

For the sequence TCATTTCA, the binding signal with HOXA7 [1] is 9.51 upbm affinity estimate (log intensity, higher = more binding, comparable within an allelic series); in the test with HOXA7 [4], 8.76 upbm affinity estimate (log intensity, higher = more binding, comparable within an allelic series).
